Screening results deposited in PubChem BioAssay by National Center for Advancing Translational Sciences (NCATS).
Shiga inhibitor: inhibitors of Shiga toxin in Vero cells; hit rate 9.2% among 290,000; Vero cells, Shiga toxin protein synthesis inhibition reporter; AID 2315; inhibition, % at 38.7 µM; in the data active = inhibition mostly above about 28%, no sharp cut-off; inactive = mostly below about 43%; also: 0% is about no effect
Pf growth 48h: inhibits P. falciparum growth in the first generation, 48 h. Potency, µM (doses to about 28.7 µM), without a hit: top-dose activity change, negative = inhibition, hits mostly inhibitors. AID 504832. hit rate 5.9% among 310,000. P. falciparum luciferase growth in erythrocytes, 48 h; also: potency is read from the fitted curve at half-maximal effect; % is scaled to controls: 0 for no effect and ±100 for the full control effect
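Read-out is firefly luciferase luminescence from an integrated reporter in P. falciparum, so falling signal marks reduced parasite growth. Infected erythrocytes were at 2% hematocrit and 0.1% parasitemia (final) in Albumax-supplemented RPMI 1640.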
AMA1-RON2 inh: disrupts binding of P. falciparum AMA1 to RON2; AlphaScreen AMA1-biotinylated RON2 peptide binding; Potency, µM (doses to about 58.2 µM), for the others: at the top dose activity change, negative = inhibition, actives largely listed as inhibitors; hit rate 0.2% among 360,000;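 also: potency is read from the fitted curve at half-maximal effect; 0% = vehicle wells and -100% = peptide control; nearly all actives have a fitted effect of over 45% in size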
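AMA1 (3D7) with his tag at 25 nM final met compounds first, then biotinylated RON2 peptide at 25 nM; detection used donor plus acceptor beads, 10 µg/mL apiece, read by AlphaScreen after 30 min at room temperature.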
Pf growth 96h: inhibits malaria parasite growth, 96 h; P. falciparum luciferase reporter growth, 96 h; Potency, µM (titrated, usually from 28.7 µM), for the others: at the top dose activity change, negative = inhibition, actives largely listed as inhibitors; hit rate 6.9% among 320,000; also: potency is read from the fitted curve at half-maximal effect; % is scaled to controls: 0 for no effect and ±100 for the full control effect
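96 h incubation, 37 C, 5% CO2, of luciferase-reporter P. falciparum-infected RBCs (2% hematocrit, 0.05% parasitemia final) with test compounds; endpoint luminescence.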
Cycloheximide cs: affects cycloheximide protein synthesis inhibition readout, counter-screen. cell reporter, cycloheximide protein synthesis inhibition counterscreen. max response, %. hit rate 12% among 300,000; in the data active = max response mostly above about 13%, no sharp cut-off; inactive = mostly below about 14%; also: read at 38.3 µM for the half of the compounds with a filed dose; 0% is about no effect
SARS PLP yeast: blocks SARS-CoV papain-like protease in a yeast assay | S. cerevisiae expressing SARS-CoV PLpro, growth rescue | AID 485353 | hit rate 0.19% among 330,000 | Potency, µM (highest dose often 32.9 µM), for inactives: top-dose activity, positive = growth rescue, most hits filed as activators; calls by dose curve; also: potency is read from the fitted curve at half-maximal effect; 0% is about no effect; nearly all actives have a fitted effect of over 55% in size
Active calls of the source: *; [ ] = dose if it differs, or a comment. Most compounds without a hit are left out; they make up all but 19% or so of the library. Unless noted, calls follow the shape of the dose curve; as a rule, active = well fitted curve in the direction sought with a large enough effect; inconclusive = small, poorly fitted or top-dose-only effect, or another doubt; inactive = no such curve, though single readings can be large; an effect the other way counts as inactive or inconclusive.

How did CCn1c2ccccc2c2cc(NC(=O)C(C)C)ccc21 do in these assays?
Shiga inhibitor: -12; Pf growth 48h: inconclusive; AMA1-RON2 inh: 0%; Pf growth 96h: inconclusive; Cycloheximide cs: -3; SARS PLP yeast: -1%

What do the screens show for `CC(=O)NCCc1ccc(C(=O)COC(=O)c2cccs2)cc1`?
AMA1-RON2 inh: 5%

How did CCCCc1cc(=O)oc2cc(OCC(=O)NCc3ccccn3)ccc12 do in these assays?
Shiga inhibitor: -6; Pf growth 48h: 6%; AMA1-RON2 inh: 15%; Pf growth 96h: -5%; Cycloheximide cs: 4; SARS PLP yeast: 9%

What do the screens show for `O=C(CSc1ncnc2sc3c(c12)CCCC3)c1ccco1`?
Shiga inhibitor: 156*; Pf growth 48h: 39%; AMA1-RON2 inh: -1%; Pf growth 96h: -11%; Cycloheximide cs: 68*; SARS PLP yeast: 0%

What do the screens show for `O=C(OCC(=O)N1N=C(c2ccc(Cl)cc2)CC1c1ccco1)c1cccnc1` (stereo not drawn)?
AMA1-RON2 inh: 11%; SARS PLP yeast: 0%

Results for O=C(C1CCC(=O)N(C2CC2)C1)N1CCC(Oc2cccc(F)c2)CC1 (stereo not drawn) ?
Shiga inhibitor: -7; Pf growth 48h: -19%; AMA1-RON2 inh: 0%; Pf growth 96h: 0%; Cycloheximide cs: 10; SARS PLP yeast: -1%

How did C[n+]1ccn(CC(=O)c2cccs2)c1 do in these assays?
Shiga inhibitor: -7; Pf growth 48h: -17%; AMA1-RON2 inh: 3%; Pf growth 96h: inconclusive; Cycloheximide cs: -1; SARS PLP yeast: 4%

Results for Fc1cccc(Cl)c1CSc1ccc2nnc(-c3ccccn3)n2n1 ?
Shiga inhibitor: -27; Pf growth 48h: -8%; AMA1-RON2 inh: -7%; Pf growth 96h: -19%; Cycloheximide cs: -3; SARS PLP yeast: 0%

How did O=C(COC(=O)c1ccc(O)cc1)NCCCc1ccccc1 do in these assays?
Shiga inhibitor: -9; Pf growth 48h: inconclusive; AMA1-RON2 inh: -4%; Pf growth 96h: inconclusive; Cycloheximide cs: 2; SARS PLP yeast: 0%

How did COc1ccc(N(C(=O)c2ccncc2)S(=O)(=O)c2ccccc2)cc1 do in these assays?
Shiga inhibitor: -9; Pf growth 48h: -4%; AMA1-RON2 inh: 18%; Pf growth 96h: inconclusive; Cycloheximide cs: -2; SARS PLP yeast: -11%

Results for CCCN1CCc2c(sc(NC(=O)c3ccc(S(=O)(=O)N(C)c4ccccc4)cc3)c2C(=O)NC)C1 ?
Shiga inhibitor: 20; Pf growth 48h: 3.3µM*; AMA1-RON2 inh: -10%; Pf growth 96h: 2.6µM*; Cycloheximide cs: 6; SARS PLP yeast: 4%

Results for Cc1nn(-c2ccccc2)c(Cl)c1/C=N/NC(=O)c1cccc(S(=O)(=O)N2CCCC2)c1 ?
Shiga inhibitor: 15; Pf growth 48h: 12%; AMA1-RON2 inh: -13%[11.6 µM]; Pf growth 96h: 23%; Cycloheximide cs: -3; SARS PLP yeast: -28%

Results for COc1ccccc1-n1cc(-c2ccccc2)c2c(=S)nc[nH]c21 ?
Shiga inhibitor: -5; Pf growth 48h: 13µM*; AMA1-RON2 inh: -5%; Pf growth 96h: inconclusive; Cycloheximide cs: 11; SARS PLP yeast: 12%

Results for Cc1ccccc1NC(=O)COC(=O)CN1C(=O)NC(C)(C)C1=O ?
Shiga inhibitor: -12; Pf growth 48h: 19%; AMA1-RON2 inh: -14%; Cycloheximide cs: -3; SARS PLP yeast: 10%

Results for O=C(Cc1cccs1)N/N=C\c1ccc(O)cc1 ?
Shiga inhibitor: 51*; Pf growth 48h: 14%; AMA1-RON2 inh: 10%; Pf growth 96h: 113%; Cycloheximide cs: 32*; SARS PLP yeast: 1%

Results for CCn1ncc(/C=N\NC(=O)c2csc3ccccc23)c1C ?
Shiga inhibitor: 53*; Pf growth 48h: 9%; AMA1-RON2 inh: 5%; Pf growth 96h: 0%; Cycloheximide cs: 12; SARS PLP yeast: 1%

How did COc1cccc(C(=O)Oc2ccc3ccc(O)cc3c2)c1 do in these assays?
Pf growth 48h: 72%; AMA1-RON2 inh: -2%; Pf growth 96h: -5%; Cycloheximide cs: 39*; SARS PLP yeast: 0%

How did C/C(CC(=O)Nc1ccc2c(c1)OCO2)=N\NC(=O)c1ccc(N)cc1 do in these assays?
Shiga inhibitor: 53*; Pf growth 48h: 21%; AMA1-RON2 inh: 97%; Pf growth 96h: 8%; Cycloheximide cs: 22*; SARS PLP yeast: 1%
